Results from the supplement of paper PMC13380429.

System: Vero E6 infected with SARS-CoV-2
Assay: inhibition of SARS-CoV-2 cytopathic effect; higher = more antiviral protection, active = above 15
Conditions: 48 h

| Compound | inhibition of SARS-CoV-2 cytopathic effect (1 nM) | inhibition of SARS-CoV-2 cytopathic effect (8.33 nM) | inhibition of SARS-CoV-2 cytopathic effect (100 nM) | inhibition of SARS-CoV-2 cytopathic effect (833.33 nM) | inhibition of SARS-CoV-2 cytopathic effect (10000 nM) |
| --- | --- | --- | --- | --- | --- |
| C/C=C1\NC(=O)[C@H]2CSSCC/C=C/[C@H](CC(=O)N[C@H](C(C)C)C(=O)N2)OC(=O)[C@H](C(C)C)NC1=O [romidepsin] | -1.04% (inactive) | 0.79% (inactive) | -0.75% (inactive) | -16.6% (inactive) | -18% (inactive) |
| C=C1CC/C=C(\C)CC[C@@H]2[C@@H]1CC2(C)C [g-caryophyllene] | 1.74% (inactive) | 2.63% (inactive) | -0.6% (inactive) | 1.24% (inactive) | 1.88% (inactive) |
| CC(C)(Oc1ccc(C2CC2(Cl)Cl)cc1)C(=O)O (stereo not given) [ciprofibrate] | -2% (inactive) | 1.09% (inactive) | -0.52% (inactive) | -2.34% (inactive) | -4.5% (inactive) |
| N=C(N)S/C=C\C(=O)O | 1.98% (inactive) | 0.81% (inactive) | -2.6% (inactive) | -1.03% (inactive) | -0.56% (inactive) |
| Cc1cc(=O)[nH]c(=S)[nH]1 [methylthiouracil] | 0.85% (inactive) | 2.29% (inactive) | -0.49% (inactive) | 1.73% (inactive) | -0.31% (inactive) |
| COc1ccc2[nH]cc(CCNC(C)=O)c2c1 [melatonin] | 2.18% (inactive) | 0.84% (inactive) | 2.24% (inactive) | 2.42% (inactive) | -2.74% (inactive) |
| COC[C@@H](c1ccc(C(F)(F)F)cc1)N1CCN(C2(C)CCN(C(=O)c3c(C)ncnc3C)CC2)C[C@@H]1C [vicriviroc] | -0.96% (inactive) | -0.11% (inactive) | -0.52% (inactive) | 0.02% (inactive) | -0.9% (inactive) |
| CCOC(=O)Nc1ccc(NCc2ccc(F)cc2)nc1N [flupirtine] | 0.67% (inactive) | 0.58% (inactive) | -1.4% (inactive) | 0.07% (inactive) | 1.37% (inactive) |
| Nc1c(-c2cccc(C(F)(F)F)c2)nsc1C(=O)O [amflutizole] | -1.13% (inactive) | 0.29% (inactive) | -1.28% (inactive) | 0.87% (inactive) | 1.39% (inactive) |
| CN(C)CC(=O)Nc1ccc2[nH]c(=O)c3ccccc3c2c1 | 1.34% (inactive) | 2.81% (inactive) | 1.23% (inactive) | 5.19% (inactive) | 6.44% (inactive) |
| O=C(O)c1ccc(N2C(=O)/C(=C/c3ccc(-c4ccc([N+](=O)[O-])cc4)o3)C=C2c2ccccc2)cc1 | -2.98% (inactive) | -0.14% (inactive) | 1.72% (inactive) | -6.51% (inactive) | -0.18% (inactive) |
| Cc1cc([N+](=O)[O-])ccc1NS(=O)(=O)c1cc(Cl)ccc1Cl | -3.81% (inactive) | -2.34% (inactive) | -0.48% (inactive) | 0.28% (inactive) | 2.09% (inactive) |
| Cc1cccc(C)c1NC(=O)CC12CCCN1CCC2 [pilsicainide] | 0.34% (inactive) | 2.77% (inactive) | 4.31% (inactive) | 6.65% (inactive) | -1.57% (inactive) |
| COc1ccc2c(c1OC)C(=O)O[C@@H]2[C@H]1c2cc3c(cc2CCN1C)OCO3 [hydrastine-(1R,9S)] | 2.12% (inactive) | 0.73% (inactive) | 1.14% (inactive) | 1.33% (inactive) | -0.76% (inactive) |
| CCN1C(=O)NC(c2ccccc2)C1=O (stereo not given) [ethotoin] | 0.06% (inactive) | 4.06% (inactive) | 2.41% (inactive) | 2.46% (inactive) | -0.15% (inactive) |
| COc1cc(/C=C2\CCC/C(=C\c3ccc(O)c(OC)c3)C2=O)ccc1O [cyclovalone] | -0.89% (inactive) | 0.77% (inactive) | 2.28% (inactive) | 6.64% (inactive) | 29.5% (active) |
| Nc1nc(NCCc2ccc(O)cc2)nc2nc(-c3ccco3)nn12 | 0.11% (inactive) | -0.03% (inactive) | -0.54% (inactive) | -1.25% (inactive) | -5.15% (inactive) |
| Cc1cc(C)c(NC(=O)C2CC3CCC2C3)c(C)c1 (stereo not given) | -1.62% (inactive) | -1.21% (inactive) | -3.03% (inactive) | -0.39% (inactive) | 2.61% (inactive) |
| C#Cc1cccc(Nc2ncnc3cc(OCCOC)c(OCCO)cc23)c1 | 2.26% (inactive) | -0.66% (inactive) | -2.61% (inactive) | -4.18% (inactive) | -8.66% (inactive) |
| COc1cc2ncc(-c3ccccc3)nc2cc1OC [tyrphostin-AG-1296] | 1.41% (inactive) | 0.53% (inactive) | 0.84% (inactive) | -1.04% (inactive) | -1.96% (inactive) |
| Cc1c(-c2ccc(O)cc2)n(Cc2ccc(OCCN3CCCCCC3)cc2)c2ccc(O)cc12 [bazedoxifene] | -2% (inactive) | -3.97% (inactive) | -2.44% (inactive) | -5.76% (inactive) | 48.9% (active) |

| Compound | inhibition of SARS-CoV-2 cytopathic effect (1 nM) | inhibition of SARS-CoV-2 cytopathic effect (8.33 nM) | inhibition of SARS-CoV-2 cytopathic effect (100 nM) | inhibition of SARS-CoV-2 cytopathic effect (833.33 nM) | inhibition of SARS-CoV-2 cytopathic effect (10000 nM) |
| --- | --- | --- | --- | --- | --- |
| Cc1cc(OI)c(C(C)C)cc1-c1cc(C(C)C)c(OI)cc1C [thymol-iodide] | -1.11% (inactive) | -0.04% (inactive) | -0.16% (inactive) | 1.69% (inactive) | -2.32% (inactive) |
| CC(C)c1ccc(C(=O)N=C(N)N)cc1S(C)(=O)=O [cariporide] | 0.61% (inactive) | 4.56% (inactive) | 2.44% (inactive) | 1.5% (inactive) | -0.17% (inactive) |
| N[C@@H]1CONC1=O [cycloserine-(D)] | -2.12% (inactive) | -4.07% (inactive) | -2.78% (inactive) | -4.11% (inactive) | -3.61% (inactive) |
| COc1cc(C(=S)N2CCOCC2)cc(OC)c1OC [sulmetozine] | -6.81% (inactive) | -0.82% (inactive) | 1.75% (inactive) | -0.02% (inactive) | 2.55% (inactive) |
| CC(C(=O)O)c1cccc(C(=O)c2ccccc2)c1 (stereo not given) [ketoprofen] | -0.91% (inactive) | -0.62% (inactive) | -0.91% (inactive) | -0.03% (inactive) | -0.97% (inactive) |
| CCCS(=O)(=O)Nc1ccc(F)c(C(=O)c2c[nH]c3ncc(Cl)cc23)c1F | 0.68% (inactive) | 0.41% (inactive) | -0.45% (inactive) | 2.16% (inactive) | 1.71% (inactive) |
| C[C@]12CC/C(=N\OCCN)C[C@@H]1C(=O)C[C@@H]1[C@@H]2CC[C@]2(C)C(=O)CC[C@@H]12 [istaroxime] | 2.17% (inactive) | -1.67% (inactive) | 1.45% (inactive) | 3.86% (inactive) | 6.93% (inactive) |
| CC(=O)O[C@H]1CC[C@@]2(C)C(=CC[C@@H]3[C@@H]2CC[C@]2(C)C(c4cccnc4)=CC[C@@H]32)C1 [abiraterone-acetate] | -0.73% (inactive) | 0.99% (inactive) | -0.37% (inactive) | -1.43% (inactive) | -0.75% (inactive) |
| Cc1[nH]c2ccc(F)cc2c1-c1nc2c3cccnc3c3ncccc3c2[nH]1 | 0.2% (inactive) | 1.01% (inactive) | 0.29% (inactive) | -0.86% (inactive) | 2.7% (inactive) |
| C[C@]12CC[C@@H](O)C[C@H]1CC[C@@H]1[C@@H]2CC[C@]2(C)C(=O)CC[C@@H]12 [3-alpha-hydroxy-5-beta-androstan-17-one] | -1.07% (inactive) | 1.38% (inactive) | 2.2% (inactive) | 3% (inactive) | 2.64% (inactive) |
| CCCc1nc(C)c2c(=O)nc(-c3cc(S(=O)(=O)N4CCN(CC)CC4)ccc3OCC)[nH]n12 [vardenafil] | -1.45% (inactive) | -1.02% (inactive) | 0.46% (inactive) | -0.81% (inactive) | 1.4% (inactive) |
| C1Cc2[nH]nc(-c3nn[nH]n3)c2C1 | -1.32% (inactive) | -1.1% (inactive) | -1.82% (inactive) | -3.19% (inactive) | 2.43% (inactive) |
| O=[N+]([O-])c1cc(O)c(O)c([N+](=O)[O-])c1 | -0.65% (inactive) | -3.05% (inactive) | -3.12% (inactive) | 1.93% (inactive) | -3.2% (inactive) |
| COc1ccc(CCNCC(O)COc2cccc(C)c2)cc1OC (stereo not given) [bevantolol] | -3.29% (inactive) | -3.57% (inactive) | -4.47% (inactive) | -3.25% (inactive) | -5.37% (inactive) |
| CC1(C)Oc2ccc(C#N)cc2[C@H](N(Cc2ncc[nH]2)c2ccc(Cl)cc2)[C@H]1O | 0.45% (inactive) | -1.34% (inactive) | 1.85% (inactive) | 2.7% (inactive) | -1.77% (inactive) |
| N=C(N)Nc1ccc(C(=O)Oc2ccc3cc(C(=N)N)ccc3c2)cc1 [nafamostat] | 1.66% (inactive) | 4.06% (inactive) | 4.33% (inactive) | 3.65% (inactive) | 4.81% (inactive) |
| C[C@@H]1COCCN1c1cc(=O)n2c(n1)N(Cc1cncc(Cl)c1)[C@H](C(F)(F)F)CC2 | -2.96% (inactive) | 2.22% (inactive) | -0.24% (inactive) | 7.24% (inactive) | 44.4% (active) |
| CN1C(=O)N(c2cc(Cl)cc(Cl)c2)C(=O)[C@@]1(C)Cc1ccc(Br)cc1 | -0.07% (inactive) | -0.29% (inactive) | -0.15% (inactive) | -1.61% (inactive) | -5.8% (inactive) |
| Cc1csc(NC(=O)CSc2ccc(-c3ccccc3)nn2)n1 | 6.45% (inactive) | -1.88% (inactive) | -1.71% (inactive) | -1.48% (inactive) | 12.2% (inactive) |
| C#C[C@]1(O)CC[C@H]2[C@@H]3CCC4=CC(=O)CC[C@]4(C)[C@H]3CC[C@@]21C [ethisterone] | 2.99% (inactive) | 3.61% (inactive) | 2.08% (inactive) | -0.95% (inactive) | 2.77% (inactive) |
